Results as given in PubChem BioAssay (Tox21).
Results filed as inconclusive are left out. The source made the active and inactive calls. Unless noted, calls come from the whole dose curve; as a rule, active = well fitted curve in the direction sought with a large enough effect in the repeat runs; inconclusive = weak or mixed curves; inactive = no such curve, though single readings can be large; an effect the other way counts as inactive or inconclusive.

Legend:
[1] = A CellTox Green Cytotoxicity Assay to monitor cytotoxicity in HEK293 cells - 32 hour (AID 1224881); note: nearly all actives have a fitted effect of over 40% in size
In short: (§1)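 Fluorescence intensity, read at 0, 8, 16, 24, 32 and 40 h of compound treatment, reflected dye binding to DNA of dead HEK293 cells; compounds (23 nL, DMSO) were added 5 h after plating cells with reagent.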

[2] = A CellTox Green Cytotoxicity Assay to monitor cytotoxicity in HepG2 cells - 0 hour (AID 1224882); note: nearly all actives have a fitted effect of over 35% in size
In short: (§2)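 Using 1536-well format, dye-containing HepG2 suspension was seeded, allowed 5 h at 37 C/5% CO2, dosed by pintool with compounds, positive and negative controls, and imaged for fluorescence across 40 h.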

[3] = A CellTox Green Cytotoxicity Assay to monitor cytotoxicity in HepG2 cells - 32 hour (AID 1224883); note: nearly all actives have a fitted effect of over 50% in size; note: potency is the fitted concentration of half-maximal effect
In short: as §2

[4] = A CellTox Green Cytotoxicity Assay to monitor cytotoxicity in HEK293 cells - 8 hour (AID 1224884); note: nearly all actives have a fitted effect of over 35% in size
In short: as §1

[5] = qHTS RealTime-Glo MT Cell Viability Assay in HepG2 cells - 16 hour (AID 1224885); note: nearly all actives have a fitted effect of over 50% in size
In short: (§3)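 Real-time, nonlytic viability: 600 HepG2 cells/well mixed with NanoLuc enzyme plus prosubstrate; 5 h settle, compound (DMSO) added by pintool; luminescence monitored over 40 h at 37 C.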

[6] = qHTS RealTime-Glo MT Cell Viability Assay in HEK293 cells - 24 hour (AID 1224886); note: top concentration of the series differs between compounds; nearly all actives have a fitted effect of over 50% in size
In short: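 Cells + reagent dispensed (600 cells/well, HEK293) → 5 h at 37 C/5% CO2 → 23 nL compound in DMSO pinned → 40 h at 37 C → luminescence read at 0, 8, 16, 24, 32, 40 h.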

[7] = qHTS RealTime-Glo MT Cell Viability Assay in HEK293 cells - 8 hour (AID 1224887); note: top concentration of the series differs between compounds; nearly all actives have a fitted effect of over 50% in size
In short: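 Viable HEK293 cells reduce a cell-permeant prosubstrate; the product diffuses out and is consumed by NanoLuc in the medium to give light. Compounds went in after a 5 h incubation and plates were read over the treatment course.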

[8] = qHTS RealTime-Glo MT Cell Viability Assay in HepG2 cells - 0 hour (AID 1224889); note: nearly all actives have a fitted effect of over 50% in size; note: potency is the fitted concentration of half-maximal effect
In short: as §3

[9] = A CellTox Green Cytotoxicity Assay to monitor cytotoxicity in HepG2 cells - 8 hour (AID 1224890); note: nearly all actives have a fitted effect of over 45% in size
In short: as §2

[10] = qHTS assay to identify small molecule antagonists of the estrogen receptor alpha (ER-alpha) signaling pathway using the BG1 cell line in the presence of 0.1 nM 17-beta-estradiol - cell viability counter screen (AID 1259241); note: nearly all actives have a fitted effect of over 40% in size
In short: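 Measures cytotoxicity alongside the ER-alpha antagonist readout: VM7Luc4E2 cells, charcoal-stripped serum, 0.1 nM 17beta-estradiol final, 22 hr compound incubation at 37C, CellTiter-Fluor fluorescence.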

[11] = qHTS assay to identify small molecule antagonists of the androgen receptor (AR) signaling pathway using the MDA cell line in the presence of 0.5 nM R1881 - cell viability counter screen (AID 1259242); note: nearly all actives have a fitted effect of over 45% in size
In short: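 Viability of MDA-kb2 cells was multiplexed with the luciferase AR readout; after 16 hr with compounds and R1881 at 0.5 nM final, CellTiter-Fluor fluorescence was recorded.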

[12] = qHTS assay to identify small molecule HDAC inhibitors (AID 1259364); note: potency is the fitted concentration of half-maximal effect;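 note: wild-type HCT-116 cells with endogenous class I/II HDAC activity; nearly all actives have a fitted effect of over 45% in size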; for activity change, negative = inhibition: top concentration of the series differs between compounds
In short: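 Read-out: luminescence of HDAC-Glo I/II reagent, 30 min RT, reflecting class I/II deacetylase activity in whole HCT-116 cells pre-exposed 2 h to DMSO-dissolved compounds.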

[13] = qHTS assay to identify small molecule HDAC inhibitors - cell viability counter screen (AID 1259365)
In short: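 Following a 2hr exposure of overnight-plated wild-type HCT-116 cells to DMSO-delivered compounds, CellTiter-Glo was added and luminescence recorded after 30min at room temperature.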

[14] = qHTS assay to identify small molecule antagonists of the sonic hedgehog signaling (Shh) pathway - cell viability counter screen (AID 1259367); note: nearly all actives have a fitted effect of over 55% in size
In short: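 NIH/3T3-derived Gli1-Luc reporter cells, 2,000/well, plated 4 hr before compound addition, then stimulated with conditioned medium for 24 hr at 37C. Viability measured in the same wells by CellTiter-Fluor fluorescence, reagent added at 23 hr for 1 hr.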

[15] = qHTS assay to identify small molecule agonists of the sonic hedgehog signaling (Shh) pathway (AID 1259368; calls by dose curve;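 note: NIH/3T3-derived 3T3Gli1-Luc cells carrying a stable Gli1-driven firefly luciferase reporter; series mostly up to about 92 µM; nearly all actives have a fitted effect of over 15% in size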)
In short: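 A Gli1 transcriptional response element controlled firefly luciferase in 3T3Gli1-Luc cells. Compounds and a positive control were added 4 hr after plating, and cells were incubated a further 24 hr at 37 C before luminescence detection.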

[16] = molecular target: Androgen receptor (Homo sapiens) (UniProt P10275); assay: qHTS assay to identify small molecule antagonists of the androgen receptor (AR) signaling pathway using the MDA cell line in the presence of 0.5 nM R1881 (AID 1259243); note: nearly all actives have a fitted effect of over 50% in size; note: potency is the fitted concentration of half-maximal effect
In short: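 Reporter cells cultured without CO2 receive test chemicals, then 0.5 nM R1881 final; after 16 hr at 37C, ONE-Glo is added and light output recorded.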

[17] = molecular target: Estrogen receptor (Homo sapiens) (UniProt P03372); assay: qHTS assay to identify small molecule antagonists of the estrogen receptor alpha (ER-alpha) signaling pathway using the BG1 cell line in the presence of 0.1 nM 17-beta-estradiol (AID 1259244); note: nearly all actives have a fitted effect of over 50% in size
In short: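 Estradiol at 0.1 nM (final) stimulates the endogenous ER-alpha of VM7Luc4E2 cells carrying an ERE-driven luciferase; compounds are co-incubated 22 h at 37C and luciferase output quantified by luminescence.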

[18] = A CellTox Green Cytotoxicity Assay to monitor cytotoxicity in HEK293 cells - 16 hour (AID 1224888); note: nearly all actives have a fitted effect of over 35% in size
In short: as §1

[19] = qHTS assay to identify small molecule phospholipidosis (PLD) inducers (AID 1259344; active = well fitted curve in the direction sought with a large enough effect; an effect the other way counts as inactive or inconclusive)
In short: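 HepG2 cells, 900/well, treated with compound plus LipidTOX Red for 24 h at 37 C; amiodarone positive and DMSO negative controls. Fixed with paraformaldehyde/Hoechst, then high-content imaging scored LipidTOX pit count and integrated intensity per well and per cell.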

[20] = qHTS assay to identify small molecule agonists of the sonic hedgehog signaling (Shh) pathway - cell viability counter screen (AID 1259366); note: nearly all actives have a fitted effect of over 50% in size
In short: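 After a 4hr attachment at 37C, NIH/3T3 cells bearing an integrated Gli1-driven luciferase reporter were dosed with compounds. Treatment lasted 24hr, with the final hour including CellTiter-Fluor for a fluorescence viability measurement.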
% is set by controls: 0 for no effect and ±100 for the full control effect.

Androgen receptor (Homo sapiens), sequence (P10275 whole entry, looked up): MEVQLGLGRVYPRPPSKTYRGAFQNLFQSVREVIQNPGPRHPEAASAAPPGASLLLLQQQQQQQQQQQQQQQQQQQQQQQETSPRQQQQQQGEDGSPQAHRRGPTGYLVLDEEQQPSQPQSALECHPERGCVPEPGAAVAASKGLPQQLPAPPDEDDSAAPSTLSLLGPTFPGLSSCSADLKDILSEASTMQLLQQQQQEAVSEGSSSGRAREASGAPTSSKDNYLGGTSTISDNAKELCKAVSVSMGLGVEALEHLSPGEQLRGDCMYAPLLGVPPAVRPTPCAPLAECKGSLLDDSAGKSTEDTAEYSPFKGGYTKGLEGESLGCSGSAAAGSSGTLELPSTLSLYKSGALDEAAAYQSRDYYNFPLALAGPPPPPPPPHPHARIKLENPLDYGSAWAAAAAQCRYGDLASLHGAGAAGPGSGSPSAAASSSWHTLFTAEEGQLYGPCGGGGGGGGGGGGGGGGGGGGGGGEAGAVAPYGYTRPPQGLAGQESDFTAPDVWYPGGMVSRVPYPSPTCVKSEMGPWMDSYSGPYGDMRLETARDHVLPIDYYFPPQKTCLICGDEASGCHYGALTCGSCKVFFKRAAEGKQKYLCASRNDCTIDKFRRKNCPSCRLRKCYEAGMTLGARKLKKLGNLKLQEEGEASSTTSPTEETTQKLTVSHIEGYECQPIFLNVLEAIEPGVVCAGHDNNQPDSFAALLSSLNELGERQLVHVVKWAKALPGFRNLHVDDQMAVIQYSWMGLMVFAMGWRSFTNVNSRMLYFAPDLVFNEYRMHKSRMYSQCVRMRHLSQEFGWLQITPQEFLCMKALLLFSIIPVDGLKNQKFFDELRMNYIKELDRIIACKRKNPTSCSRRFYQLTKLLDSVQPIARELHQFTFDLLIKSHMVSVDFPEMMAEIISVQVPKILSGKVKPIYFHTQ
Estrogen receptor (Homo sapiens), sequence (P03372 whole entry, looked up): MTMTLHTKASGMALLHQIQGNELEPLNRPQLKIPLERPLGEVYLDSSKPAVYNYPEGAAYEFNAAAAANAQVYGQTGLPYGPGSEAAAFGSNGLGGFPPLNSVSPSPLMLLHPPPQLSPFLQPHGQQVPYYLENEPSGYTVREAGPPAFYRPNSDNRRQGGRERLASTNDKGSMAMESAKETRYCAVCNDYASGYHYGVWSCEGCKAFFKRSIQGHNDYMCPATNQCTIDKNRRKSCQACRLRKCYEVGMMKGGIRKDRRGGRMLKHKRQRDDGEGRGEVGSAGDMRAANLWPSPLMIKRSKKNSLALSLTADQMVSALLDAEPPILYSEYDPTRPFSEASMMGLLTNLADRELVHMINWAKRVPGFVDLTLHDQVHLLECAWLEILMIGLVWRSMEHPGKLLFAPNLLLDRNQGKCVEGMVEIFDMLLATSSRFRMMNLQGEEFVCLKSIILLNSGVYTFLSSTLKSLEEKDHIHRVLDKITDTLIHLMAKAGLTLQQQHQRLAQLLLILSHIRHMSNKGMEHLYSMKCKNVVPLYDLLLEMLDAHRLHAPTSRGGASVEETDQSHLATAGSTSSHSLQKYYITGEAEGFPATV

Cc1c(N)cccc1N
inactive: Potency [1] | Potency [2] | Potency [3] | Potency [4] | outcome [5] | Potency [6] | Potency [7] | Potency [8] | Potency [9] | Potency [10] | outcome [11] | Potency [12] | outcome [13] | Potency [14] | Potency [15]

N#CSCC(=O)O
inactive: Potency [1] | Potency [2] | Potency [3] | Potency [4] | outcome [5] | Potency [6] | Potency [7] | Potency [8] | Potency [9] | Potency [10] | outcome [11] | Potency [16] | Potency [17] | Potency [12] | outcome [13] | Potency [14] | Potency [15]

O=Cc1ccc(F)c(Br)c1
inactive: Potency [1] | Potency [2] | Potency [3] | Potency [4] | outcome [5] | Potency [6] | Potency [7] | Potency [8] | Potency [9] | Potency [10] | outcome [11] | Potency [17] | Potency [12] | outcome [13] | Potency [15]

C[C@@H]1CN(c2c(F)c(F)c3c(=O)c(C(=O)O)cn(C4CC4)c3c2F)C[C@H](C)N1
inactive: cytotoxicity increase [1] -0.134% [at 15.8 µM] | cytotoxicity [2] -1.92% [at 15.8 µM] | cytotoxicity increase [3] -14.8% [at 15.8 µM] | cytotoxicity increase [4] -0.256% [at 15.8 µM] | activity change, negative = cytotoxic [5] -2.02% [at 15.8 µM] | activity change, negative = cytotoxicity [7] 0.326% [at 15.8 µM] | activity change [18] 1.09% [at 15.8 µM, stronger effect = higher value] | activity change, negative = cytotoxicity [8] -0.832% [at 15.8 µM] | cytotoxicity increase [9] -9.96% [at 15.8 µM] | activity change, negative = cytotoxicity [10] 13.3% [at 19 µM] | viability change, negative = cytotoxic [11] 2.13% [at 19 µM] | Potency [16] | activity change, negative = inhibition [17] 0.469% [at 19 µM] | outcome [19] | activity change, negative = inhibition [12] -5.53% [at 19 µM] | activity change, negative = cytotoxicity [13] -3.08% [at 19 µM] | viability change, negative = cytotoxic [20] 6.74% [at 19 µM] | viability change, negative = cytotoxic [14] -0.257% [at 19 µM] | activity change [15] 3.53% [at 18.9 µM, stronger effect = higher value]

O=C1CCN(c2ccccc2)N1
inactive: Potency [1] | Potency [2] | Potency [3] | Potency [4] | outcome [5] | Potency [6] | Potency [7] | Potency [8] | Potency [9] | Potency [10] | outcome [11] | Potency [17] | Potency [12] | outcome [13] | Potency [20] | Potency [14] | Potency [15]

C[C@]12C(=O)OC(=O)[C@H]1[C@H]1C=C[C@@H]2C1
inactive: Potency [1] | Potency [2] | Potency [3] | Potency [4] | outcome [5] | Potency [6] | Potency [7] | Potency [8] | Potency [9] | Potency [10] | outcome [11] | Potency [17] | Potency [12] | outcome [13] | Potency [15]

O=C1CCCCCCCCCCC(=O)OCCO1
active: Potency [3] 24.5 µM
inactive: Potency [1] | Potency [2] | Potency [4] | outcome [5] | Potency [6] | Potency [18] | Potency [8] | Potency [9] | Potency [10] | outcome [11] | Potency [17] | Potency [12] | outcome [13] | Potency [20] | Potency [15]

CC1=C(O)C(=O)OC1C (stereo unspecified)
inactive: Potency [1] | Potency [2] | Potency [3] | Potency [4] | outcome [5] | Potency [6] | Potency [7] | Potency [8] | Potency [9] | Potency [10] | outcome [11] | Potency [12] | outcome [13] | Potency [20] | Potency [14] | Potency [15]

O=c1[nH]cnc2c1ncn2[C@@H]1O[C@H](CO)[C@@H](O)[C@H]1O
inactive: Potency [1] | Potency [2] | Potency [3] | Potency [4] | outcome [5] | Potency [6] | Potency [7] | Potency [8] | Potency [9] | Potency [10] | outcome [11] | outcome [19] | Potency [12] | outcome [13] | Potency [20] | Potency [15]

Cn1cnc2c(F)c(Nc3ccc(Br)cc3Cl)c(C(=O)NOCCO)cc21
inactive: Potency [1] | Potency [2] | Potency [4] | outcome [5] | Potency [6] | Potency [7] | Potency [8] | Potency [9] | outcome [11] | outcome [19] | Potency [12] | outcome [13] | Potency [14] | Potency [15]
active: Potency [3] 0.0379 µM | Potency [16] 5.96 µM

C1CSCCS1
inactive: Potency [1] | Potency [2] | Potency [3] | Potency [4] | outcome [5] | Potency [6] | Potency [7] | Potency [18] | Potency [8] | Potency [9] | outcome [11] | Potency [12] | outcome [13] | Potency [15]

CC1(C)C(=O)N(Cl)C(=O)N1Br
inactive: Potency [1] | Potency [2] | Potency [3] | Potency [4] | outcome [5] | Potency [6] | Potency [7] | Potency [8] | Potency [9] | Potency [10] | outcome [11] | Potency [12] | outcome [13] | Potency [20] | Potency [14] | Potency [15]

O=C(O[C@@H](C(=O)O)[C@@H](OC(=O)c1ccccc1)C(=O)O)c1ccccc1
inactive: Potency [1] | Potency [2] | Potency [3] | Potency [4] | outcome [5] | Potency [6] | Potency [7] | Potency [8] | Potency [9] | outcome [11] | Potency [12] | outcome [13] | Potency [20] | Potency [14] | Potency [15]

CC(C)(C)c1ccc(OC(=O)c2ccccc2O)cc1
active: Potency [12] 27.3 µM
inactive: Potency [1] | Potency [2] | Potency [3] | Potency [4] | outcome [5] | Potency [6] | Potency [7] | Potency [18] | Potency [8] | Potency [9] | outcome [11] | Potency [17] | outcome [13] | Potency [14]

O=C(CCCl)NCc1ccccc1
inactive: Potency [1] | Potency [2] | Potency [3] | Potency [4] | outcome [5] | Potency [7] | Potency [18] | Potency [8] | Potency [9] | Potency [10] | outcome [11] | Potency [17] | Potency [12] | outcome [13] | Potency [20] | Potency [15]

CC(C)Nc1nc(N)nc(Cl)n1
inactive: Potency [1] | Potency [2] | Potency [3] | Potency [4] | outcome [5] | Potency [7] | Potency [8] | Potency [9] | Potency [10] | outcome [11] | Potency [12] | outcome [13] | Potency [20] | Potency [15]

CC1(C)O[C@@H]2C[C@H]3[C@@H]4CCC5=CC(=O)CC[C@]5(C)[C@@]4(F)[C@@H](O)C[C@]3(C)[C@]2(C(=O)CCl)O1
inactive: Potency [1] | Potency [2] | Potency [3] | Potency [4] | outcome [5] | Potency [7] | Potency [18] | Potency [9] | Potency [10] | outcome [11] | Potency [17] | outcome [19] | Potency [12] | outcome [13] | Potency [14]
active: Potency [8] 5.35 µM

Cc1ccc([N+](=O)[O-])c(N)c1
inactive: Potency [1] | Potency [2] | Potency [3] | Potency [4] | outcome [5] | Potency [7] | Potency [18] | Potency [8] | Potency [9] | outcome [11] | Potency [12] | outcome [13] | Potency [15]

O=C1Nc2ccc([N+](=O)[O-])cc2C1=O
inactive: Potency [1] | Potency [2] | Potency [3] | Potency [4] | outcome [5] | Potency [18] | Potency [8] | Potency [9] | Potency [10] | outcome [11] | Potency [12] | outcome [13] | Potency [20] | Potency [14] | Potency [15]
